# Screens: PubChem BioAssay, National Center for Advancing Translational Sciences (NCATS)
# NIH3T3 tox – Cytotoxic Profiling in NIH 3T3 Cell Line of Diverse Libraries Using Quantitative High-Throughput Screening; AID 1345082, 2018; Potency, µM (highest dose often 96.7 µM), for the others: top-dose activity change, negative = cytotoxicity, actives largely listed as inhibitors; actives 4.3% (n = 94,000); NIH 3T3 viability, CellTiter-Glo ATP luminescence, 48-72 h; note: % is set by controls: 0 for no effect and ±100 for the full control effect; nearly all actives have a fitted effect of over 55% in size
#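 Mouse fibroblast NIH 3T3 cells, 400 per well, received compound via pintool and were incubated for 48 or 72 hr prior to CellTiter-Glo ATP luminescence measurement.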
# HEK293 tox – Cytotoxic Profiling in HEK 293 Cell Line of Diverse Libraries Using Quantitative High-Throughput Screening; HEK 293 viability, ATP luminescence (CellTiter-Glo), 48-72 h; Potency, µM (titrated, usually from 115 µM), for inactives: top-dose activity change, negative = cytotoxicity, actives largely listed as inhibitors; actives 6.6% (n = 94,000); AID 1345083, 2018; note: % is set by controls: 0 for no effect and ±100 for the full control effect; nearly all actives have a fitted effect of over 60% in size
#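 CellTiter-Glo luminescence (cellular ATP) was read after 48 or 72 hr of compound exposure at 37 degree Celsius. Cells were HEK 293 plated at 250 cells/well.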
# hNpr1 antagonist – Natriuretic polypeptide receptor (hNpr1) antagonism - Primary qHTS. Atrial natriuretic peptide receptor 1 (Homo sapiens), P16066. HEK293 hNpr1 GloSensor cGMP, ANP-stimulated luminescence. Potency, µM (highest dose often 46.3 µM), inactives show at the top dose activity change, negative = inhibition, actives largely listed as inhibitors. actives 1.6% (n = 76,000). AID 1347048, 2019; calls by dose curve; note: % is set by controls: 0 for no effect and ±100 for the full control effect; nearly all actives have a fitted effect of over 60% in size
#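 Compound pre-incubated 30 min at room temperature on GloSensor-loaded HEK293 cells stably carrying hNpr1 and the pGS-40F cGMP biosensor. Stimulation uses hNppA at 0.1 nM final; luminescence is taken at baseline and 20 min post-agonist.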
# FLuc inh-1 – Firefly luciferase inhibition profiling of diverse chemical library using quantitative high-throughput screening; actives 2.5% (n = 76,000); Potency, µM (highest dose often 115 µM), most hits filed as inhibitors; purified P. pyralis luciferase, luminescence, biochemical; AID 1347043, 2019; note: % is set by controls: 0 for no effect and ±100 for the full control effect; nearly all actives have a fitted effect of over 65% in size
# Target sequence (P08659 whole entry, looked up): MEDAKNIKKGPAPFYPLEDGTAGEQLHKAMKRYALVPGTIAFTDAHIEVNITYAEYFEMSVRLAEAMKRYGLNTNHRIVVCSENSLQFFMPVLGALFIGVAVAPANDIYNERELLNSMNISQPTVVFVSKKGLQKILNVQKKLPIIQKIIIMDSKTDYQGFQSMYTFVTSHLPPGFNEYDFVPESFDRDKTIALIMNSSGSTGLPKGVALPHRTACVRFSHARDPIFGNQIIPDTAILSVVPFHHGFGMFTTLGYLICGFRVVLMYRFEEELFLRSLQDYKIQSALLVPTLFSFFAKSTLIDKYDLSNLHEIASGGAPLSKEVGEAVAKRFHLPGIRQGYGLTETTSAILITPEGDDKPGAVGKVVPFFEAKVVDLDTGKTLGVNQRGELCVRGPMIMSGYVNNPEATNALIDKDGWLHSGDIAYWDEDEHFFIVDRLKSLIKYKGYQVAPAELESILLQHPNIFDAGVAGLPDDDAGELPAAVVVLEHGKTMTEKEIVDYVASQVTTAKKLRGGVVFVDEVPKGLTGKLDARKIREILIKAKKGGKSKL
#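 Inhibitors were tested against purified firefly luciferase in a biochemical, low-substrate format (both substrates at 10uM) and luminescence measured with a CCD imager.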
# FLuc SDR -ATP – Firefly luciferase (FLuc-C-HiBiT) SDR gain of signal screen - without ATP; shares compounds with FLuc inh-1; Purified FLuc-C-HiBiT, Nano-Glo HiBiT luminescence, no ATP; Potency, µM (titrated, usually from 32.7 µM), without a hit: top-dose activation (signal gain), usual class: activators; actives 7.8% (n = 1,300); note: nearly all actives have a fitted effect of over 55% in size
# FLuc SDR ATP – Firefly luciferase (FLuc-C-HiBiT) SDR gain of signal screen - plus ATP; shares compounds with FLuc inh-1; purified FLuc-C-HiBiT + ATP, HiBiT complementation luminescence; Potency, µM (top dose mostly 32.7 µM), inactives show at the highest dose activation (gain of signal), hits mostly activators; actives 8.7% (n = 1,300); AID 1963319, 2024;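 note: signal reports ligand binding via conformational change of the enzyme rather than luciferase catalysis; % of control where 0% means no effect; nearly all actives have a fitted effect of over 55% in size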
# FLuc inh-2 – Firefly luciferase (FLuc-C-HiBiT) enzymatic inhibition screen - Functional assay | shares compounds with FLuc inh-1 | purified FLuc-C-HiBiT enzyme, luciferin luminescence | Potency, µM (series often up to 32.7 µM), inactives show at the highest dose activity change, negative = inhibition, actives largely listed as inhibitors | actives 42% (n = 1,300); note: % is set by controls: 0 for no effect and ±100 for the full control effect; nearly all actives have a fitted effect of over 70% in size
# Starred values were filed as active, the others as inactive; i = inactive; ? = inconclusive; . = no result given; [ ] = another dose, or the depositor's remark. Compounds with a hit are over-represented: about 11% of the library has one in this group of screens. Unless noted, calls come from the whole dose curve; as a rule, active = well fitted curve in the direction sought with a large enough effect; inconclusive = small, poorly fitted or top-dose-only effect, or another doubt; inactive = no such curve, though single readings can be large; an effect the other way counts as inactive or inconclusive. Potency is the fitted concentration of half-maximal effect.
SMILES,NIH3T3 tox,HEK293 tox,hNpr1 antagonist,FLuc inh-1,FLuc SDR -ATP,FLuc SDR ATP,FLuc inh-2
OC1CCN(c2ncnc3c2cnn3-c2ccccc2)CC1,.,.,.,.,25.4%,?,?
CC(C)CNC(=O)C(NC(=O)c1ccccc1)C1CCN(C(=O)c2ccccc2)CC1 (stereo not drawn),-6.4%,i,-0.7%,i,.,.,.
COc1ccccc1CN1CCOCC2(C1)CN([S+](=O)([O-])c1ccccc1)C2,-18.5%[138 µM],?,1.0%[70.6 µM],i,.,.,.
O=C(NC1CCN(c2ccnc3ccnn23)CC1)c1ccccc1Cl,?,-20.1%,.,.,.,.,.
CN1Cc2ccc(NCc3ccccc3)nc2C(C)(C(=O)NCCCn2ccnc2)C1 (stereo not drawn),?,?,-1.6%[70.6 µM],i,.,.,.
CC(=O)N[C@@H]1C=C[C@@H](c2c(C)nn(-c3ccc(C(F)(F)F)cc3)c2C)C1,89.1µM*,79.4µM*,?,14.1µM*,16.2%[49.3 µM],?,?
O=C(c1ccco1)N1CCC2(CC1)CC(N1CCN(c3ccccn3)CC1)CCO2 (stereo not drawn),i,i,-1.8%,i,.,.,.
CCOC(=O)c1ccc(NC(=O)c2csc3c2CCCC3)cc1,.,.,.,.,15.6%,10.9%,?
CC1CCCN(c2ncnc3c2cnn3-c2ccc(Cl)cc2)C1 (stereo not drawn),.,.,.,.,2.79µM*,0.248µM*,0.124µM*
Clc1ccc(-n2ncc3c(NC4CCCC4)ncnc32)cc1,.,.,.,.,?,?,1.24µM*
COc1ccc(CCNc2nc3ccccc3c3nc(-c4cccc(C)c4)nn23)cc1OC,.,.,.,.,14.6%,11.9%,?
Cn1nc(C2CC2)cc1NC(=O)c1ccccc1Cl,-20.5%[138 µM],-10.3%[172 µM],.,.,.,.,.
CCNC(=O)N[C@@H]1C=C[C@@H](c2c(C)nn(-c3ccc(C(C)C)cc3)c2C)C1,28.2µM*,20µM*,7.08µM*,0.501µM*,?,?,2.86µM*
COCCN1CCOc2nc(-c3cccc(N(C)C)c3)ncc2C1=O,.,.,.,.,28.1%[49.3 µM],?,?
NC(=O)C1CCN(c2ncnc3c2cnn3-c2cccc(Cl)c2)CC1,.,.,.,.,17.2%,11.5%,-17.8%
Cc1nc2c(c(=O)[nH]1)CCN(C(=O)C1(C)CCc3c(C)c(O)c(C)c(C)c3O1)C2 (stereo not drawn),?,-26.1%,-1.1%,i,.,.,.
O=C(Nc1cccc(-c2nc3ccccc3s2)c1)c1cc2ccccc2oc1=O,.,.,.,.,13.8%,9.9%,-8.8%
CC1CCCN(c2ncnc3c2cnn3-c2ccc(F)cc2)C1 (stereo not drawn),.,.,.,.,2.21µM*,?,0.7µM*
COc1ccc(C(=O)N2CCc3nc(C(C)C)nc(-c4ccc(OC)cc4)c3C2)cc1,-15.7%,-16.0%,-5.0%,i,.,.,.
Cc1nn2c(c1-c1ccccc1-c1ccccc1)N(C(=O)Cc1ccc3c(c1)OCO3)CCC2,?,?,-30.0%,i,.,.,.
COc1cccc(CNC(=O)c2nc3cccnc3n(C3CC3)c2=O)c1,-26.0%[138 µM],-2.6%[172 µM],.,.,.,.,.
COc1ccc(C(=O)N2CCC3(C2)C(=O)N(c2ccccc2)c2ccccc23)cc1 (stereo not drawn),-18.1%,?,.,.,.,.,.
Cc1nnc(CN(C)c2ccc(-c3nc(-c4cccc(Cl)c4)no3)cn2)o1,?,?,11.2µM*,1.12µM*,17.0%,17.7%,4.95µM*
COc1ccc(C(=O)NC2CCCN(c3cc(-c4ccc(F)cc4)[nH]n3)C2)cc1OC (stereo not drawn),-29.5%,?,-2.0%,12.6µM*,15.6%,13.3%,?
Cc1ccc(-n2ncc3c(N4CCN(C)CC4)ncnc32)cc1,.,.,.,.,22.8%,?,5.56µM*
SMILES,NIH3T3 tox,HEK293 tox,hNpr1 antagonist,FLuc inh-1,FLuc SDR -ATP,FLuc SDR ATP,FLuc inh-2
OCC1CCN(c2ncnc3c2cnn3-c2ccccc2)CC1,.,.,.,.,21.3%,17.4%,?
Cc1nn(-c2ccc(C(C)(C)C)cc2)c(C)c1[C@@H]1C=C[C@@H](NC(=O)COCC(=O)O)C1,?,2.7%[172 µM],-1.9%[70.6 µM],22.4µM*,27.6%[49.3 µM],17.6%[49.3 µM],?
O=C(C1CCCC1)N1CC2(CCCN(CC3CC3)C2)Cc2ccccc21 (stereo not drawn),-25.0%,?,.,.,.,.,.
O=C(NCc1ccc(F)cc1)N1CC(Oc2ccc(-c3nc(-c4ccccc4)no3)cc2)C1,-19.3%,?,0.631µM*,2.24µM*,15.8%,14.0%,0.0%
c1ccc(-n2ncc3c(N4CCCCC4)ncnc32)cc1,.,.,.,.,3.51µM*,?,0.881µM*
COc1ccc(Cn2c(=O)c(C(=O)NCCc3ccc(Cl)cc3)nc3cccnc32)cc1,-13.5%,-0.9%,.,.,.,.,.
CC(=O)Nc1ccc(CN(C)Cc2cccc(C(F)(F)F)c2)cc1,-26.0%,?,.,.,.,.,.
Cc1c(C(=O)Nc2cccc(-c3nc4ccccc4s3)c2)oc2ccccc12,.,.,.,.,9.5%,10.0%,-25.7%
Clc1cccc(-c2nc(-c3ccccn3)no2)c1,.,.,.,.,3.94µM*,?,0.989µM*
CC(=O)NCCNC(=O)c1ccc2c(=O)n(CCc3ccccc3)c(=O)[nH]c2c1,.,.,.,.,9.9%,13.6%,?
CCNC(=O)N[C@@H]1C=C[C@@H](c2c(C)nn(-c3ccc(C(F)(F)F)cc3)c2C)C1,?,22.4µM*,25.1µM*,1.58µM*,24.5%[49.3 µM],?,14.3µM*
COC(=O)CNC(=O)c1cc(-c2cccc(C(F)(F)F)c2)nc2c1cnn2C,?,-22.2%,.,.,.,.,.
